# In ChEMBL document CHEMBL1961873, “Compounds: GSK PKIS; Assays: Nanosyn kinase panel” (2012):
# Experiments:
# [1] = molecular target: T1, Serine/threonine-protein kinase Nek9 (Homo sapiens) (UniProt Q8TD19); conditions: at 1 µM;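 further: each value is a mean percent inhibition of NEK9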
# T1 sequence (whole entry): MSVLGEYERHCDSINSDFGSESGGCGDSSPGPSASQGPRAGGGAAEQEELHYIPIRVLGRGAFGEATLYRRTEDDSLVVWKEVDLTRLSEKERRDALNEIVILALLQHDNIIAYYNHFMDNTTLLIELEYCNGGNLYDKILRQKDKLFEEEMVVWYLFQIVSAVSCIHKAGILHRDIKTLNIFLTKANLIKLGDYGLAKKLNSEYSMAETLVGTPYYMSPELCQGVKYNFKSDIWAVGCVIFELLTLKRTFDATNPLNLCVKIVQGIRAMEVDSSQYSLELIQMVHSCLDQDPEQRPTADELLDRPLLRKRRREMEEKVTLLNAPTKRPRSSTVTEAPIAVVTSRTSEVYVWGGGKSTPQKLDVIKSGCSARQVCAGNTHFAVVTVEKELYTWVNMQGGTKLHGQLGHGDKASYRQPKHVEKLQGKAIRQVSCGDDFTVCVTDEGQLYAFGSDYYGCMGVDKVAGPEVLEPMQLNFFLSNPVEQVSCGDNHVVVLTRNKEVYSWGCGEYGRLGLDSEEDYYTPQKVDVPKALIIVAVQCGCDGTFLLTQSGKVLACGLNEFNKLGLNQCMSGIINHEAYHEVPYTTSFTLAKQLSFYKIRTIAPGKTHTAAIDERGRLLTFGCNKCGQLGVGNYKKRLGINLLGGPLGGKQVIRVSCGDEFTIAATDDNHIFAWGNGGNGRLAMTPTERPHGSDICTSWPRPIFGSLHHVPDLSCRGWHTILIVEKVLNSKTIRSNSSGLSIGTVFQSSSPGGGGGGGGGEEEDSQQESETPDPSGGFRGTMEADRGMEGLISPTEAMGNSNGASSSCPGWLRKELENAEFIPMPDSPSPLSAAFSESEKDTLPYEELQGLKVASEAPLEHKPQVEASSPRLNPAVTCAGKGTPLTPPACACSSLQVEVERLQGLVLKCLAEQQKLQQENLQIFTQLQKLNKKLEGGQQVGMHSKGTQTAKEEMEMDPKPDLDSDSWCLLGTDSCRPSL
# [2] = molecular target: Serine/threonine-protein kinase PLK1 (Homo sapiens) (UniProt P53350); conditions: at 0.1 µM
# [3] = molecular target: Serine/threonine-protein kinase PLK1 (Homo sapiens) (UniProt P53350); conditions: at 1 µM
# [4] = molecular target: T2, Dual specificity protein kinase TTK (Homo sapiens) (UniProt P33981); conditions: at 0.1 µM
# T2 sequence (whole entry): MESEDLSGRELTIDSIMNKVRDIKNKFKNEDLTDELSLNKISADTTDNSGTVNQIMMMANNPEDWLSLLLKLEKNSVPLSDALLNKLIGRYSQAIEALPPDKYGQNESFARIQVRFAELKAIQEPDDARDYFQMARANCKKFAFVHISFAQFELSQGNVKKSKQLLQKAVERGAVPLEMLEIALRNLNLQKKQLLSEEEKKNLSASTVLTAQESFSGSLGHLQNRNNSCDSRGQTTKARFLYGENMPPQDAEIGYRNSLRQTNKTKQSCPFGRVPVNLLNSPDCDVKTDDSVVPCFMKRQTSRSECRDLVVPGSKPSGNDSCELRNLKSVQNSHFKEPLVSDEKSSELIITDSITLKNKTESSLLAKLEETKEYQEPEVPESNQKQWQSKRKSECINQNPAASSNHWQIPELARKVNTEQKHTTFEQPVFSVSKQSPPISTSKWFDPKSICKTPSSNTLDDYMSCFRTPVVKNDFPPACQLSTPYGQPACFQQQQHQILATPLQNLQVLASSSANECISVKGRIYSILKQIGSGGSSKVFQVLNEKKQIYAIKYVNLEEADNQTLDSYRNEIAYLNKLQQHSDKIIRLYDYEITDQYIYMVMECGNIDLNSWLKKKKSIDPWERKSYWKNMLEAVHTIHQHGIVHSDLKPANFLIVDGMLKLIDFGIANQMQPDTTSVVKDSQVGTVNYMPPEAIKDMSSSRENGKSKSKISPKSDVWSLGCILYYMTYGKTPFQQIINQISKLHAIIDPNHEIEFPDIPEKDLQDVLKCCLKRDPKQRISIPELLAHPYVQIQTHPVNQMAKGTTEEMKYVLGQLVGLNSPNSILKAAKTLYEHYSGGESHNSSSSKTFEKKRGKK
# [5] = tested on: T3, Receptor-type tyrosine-protein kinase FLT3 (Homo sapiens), P36888 [D835Y]; conditions: at 1 µM
# T3 sequence (whole entry): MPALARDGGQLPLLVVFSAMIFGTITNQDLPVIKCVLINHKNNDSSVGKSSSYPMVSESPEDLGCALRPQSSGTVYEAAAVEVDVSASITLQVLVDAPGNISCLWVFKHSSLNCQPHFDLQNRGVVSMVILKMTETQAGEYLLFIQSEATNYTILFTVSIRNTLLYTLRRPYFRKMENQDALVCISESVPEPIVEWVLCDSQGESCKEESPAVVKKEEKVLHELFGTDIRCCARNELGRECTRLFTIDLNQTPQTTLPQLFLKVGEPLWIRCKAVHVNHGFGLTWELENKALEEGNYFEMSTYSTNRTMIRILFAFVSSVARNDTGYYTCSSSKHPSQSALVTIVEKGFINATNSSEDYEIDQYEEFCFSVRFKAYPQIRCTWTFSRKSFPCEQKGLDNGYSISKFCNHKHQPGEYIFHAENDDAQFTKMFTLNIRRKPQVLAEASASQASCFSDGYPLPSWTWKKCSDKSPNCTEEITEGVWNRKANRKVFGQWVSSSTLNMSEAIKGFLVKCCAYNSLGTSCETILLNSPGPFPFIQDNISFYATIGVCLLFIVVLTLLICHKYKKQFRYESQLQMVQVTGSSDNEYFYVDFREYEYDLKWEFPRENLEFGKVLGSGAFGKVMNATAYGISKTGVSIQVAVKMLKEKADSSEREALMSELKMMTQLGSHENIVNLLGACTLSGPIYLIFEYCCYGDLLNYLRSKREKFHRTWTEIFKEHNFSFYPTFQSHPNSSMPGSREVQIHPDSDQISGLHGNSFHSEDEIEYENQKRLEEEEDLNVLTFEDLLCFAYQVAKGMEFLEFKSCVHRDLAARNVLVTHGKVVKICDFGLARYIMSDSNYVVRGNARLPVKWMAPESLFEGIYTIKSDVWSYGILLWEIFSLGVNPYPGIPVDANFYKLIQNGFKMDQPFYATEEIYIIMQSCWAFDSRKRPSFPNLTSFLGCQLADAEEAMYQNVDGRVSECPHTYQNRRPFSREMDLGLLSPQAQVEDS
# [6] = molecular target: Vascular endothelial growth factor receptor 3 (Homo sapiens) (UniProt P35916); conditions: at 0.1 µM
# [7] = molecular target: Vascular endothelial growth factor receptor 3 (Homo sapiens) (UniProt P35916); conditions: at 1 µM
# [8] = molecular target: Macrophage colony-stimulating factor 1 receptor (Homo sapiens) (UniProt P07333); conditions: at 0.1 µM
# [9] = molecular target: Macrophage colony-stimulating factor 1 receptor (Homo sapiens) (UniProt P07333); conditions: at 1 µM
# [10] = molecular target: Tyrosine-protein kinase Fyn (Homo sapiens) (UniProt P06241); conditions: at 0.1 µM
# Chain of Tyrosine-protein kinase Fyn (Homo sapiens) (P06241 2-537 limits assumed): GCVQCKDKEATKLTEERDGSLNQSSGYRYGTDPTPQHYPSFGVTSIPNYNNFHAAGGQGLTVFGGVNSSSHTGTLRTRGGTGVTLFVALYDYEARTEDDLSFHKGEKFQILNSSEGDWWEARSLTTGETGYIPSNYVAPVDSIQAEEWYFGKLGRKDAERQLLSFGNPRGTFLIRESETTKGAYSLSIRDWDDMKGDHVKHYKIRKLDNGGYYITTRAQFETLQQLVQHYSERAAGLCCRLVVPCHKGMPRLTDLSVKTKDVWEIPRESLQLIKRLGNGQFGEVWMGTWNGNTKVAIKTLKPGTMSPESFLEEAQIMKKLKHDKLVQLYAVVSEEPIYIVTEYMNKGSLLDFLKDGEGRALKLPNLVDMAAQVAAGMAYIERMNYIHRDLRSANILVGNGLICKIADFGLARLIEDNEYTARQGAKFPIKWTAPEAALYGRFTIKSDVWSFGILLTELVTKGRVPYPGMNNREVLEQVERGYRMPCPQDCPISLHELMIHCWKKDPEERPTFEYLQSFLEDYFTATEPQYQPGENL
# Chain of Vascular endothelial growth factor receptor 3 (Homo sapiens) (P35916 whole entry): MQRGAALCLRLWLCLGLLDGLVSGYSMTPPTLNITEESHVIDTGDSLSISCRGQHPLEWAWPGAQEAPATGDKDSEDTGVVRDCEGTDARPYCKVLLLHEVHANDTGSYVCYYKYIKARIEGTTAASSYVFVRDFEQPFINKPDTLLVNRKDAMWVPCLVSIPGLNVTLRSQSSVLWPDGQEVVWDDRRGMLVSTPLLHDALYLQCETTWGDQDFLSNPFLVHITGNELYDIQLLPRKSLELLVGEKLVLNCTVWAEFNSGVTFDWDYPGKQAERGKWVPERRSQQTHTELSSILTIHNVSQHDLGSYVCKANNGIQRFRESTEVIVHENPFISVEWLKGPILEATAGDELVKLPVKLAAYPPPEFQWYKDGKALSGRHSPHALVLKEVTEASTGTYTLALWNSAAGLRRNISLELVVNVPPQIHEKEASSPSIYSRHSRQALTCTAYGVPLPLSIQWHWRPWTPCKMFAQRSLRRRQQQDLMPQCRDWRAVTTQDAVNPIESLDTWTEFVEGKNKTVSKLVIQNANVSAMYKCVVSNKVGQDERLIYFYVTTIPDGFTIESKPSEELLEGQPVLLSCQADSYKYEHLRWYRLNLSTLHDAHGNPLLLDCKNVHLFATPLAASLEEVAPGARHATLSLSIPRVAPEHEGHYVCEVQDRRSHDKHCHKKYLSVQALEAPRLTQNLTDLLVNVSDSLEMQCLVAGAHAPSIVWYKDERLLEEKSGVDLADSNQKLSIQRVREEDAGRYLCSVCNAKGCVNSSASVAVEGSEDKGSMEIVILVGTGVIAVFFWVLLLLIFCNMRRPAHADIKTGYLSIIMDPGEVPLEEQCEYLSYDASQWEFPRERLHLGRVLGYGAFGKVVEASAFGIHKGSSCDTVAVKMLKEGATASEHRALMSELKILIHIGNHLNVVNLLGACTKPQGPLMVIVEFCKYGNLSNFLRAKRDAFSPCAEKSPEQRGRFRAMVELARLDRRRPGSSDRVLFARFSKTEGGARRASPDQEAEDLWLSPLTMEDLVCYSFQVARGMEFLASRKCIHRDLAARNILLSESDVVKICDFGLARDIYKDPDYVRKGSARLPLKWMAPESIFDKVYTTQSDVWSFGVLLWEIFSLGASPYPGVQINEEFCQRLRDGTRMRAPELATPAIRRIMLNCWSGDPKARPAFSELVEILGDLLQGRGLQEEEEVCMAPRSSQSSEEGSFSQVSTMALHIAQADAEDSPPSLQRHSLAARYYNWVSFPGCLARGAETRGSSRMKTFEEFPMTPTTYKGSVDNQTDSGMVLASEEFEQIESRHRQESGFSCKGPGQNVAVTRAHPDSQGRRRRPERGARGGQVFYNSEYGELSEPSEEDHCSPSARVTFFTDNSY
# Chain of Macrophage colony-stimulating factor 1 receptor (Homo sapiens) (P07333 whole entry): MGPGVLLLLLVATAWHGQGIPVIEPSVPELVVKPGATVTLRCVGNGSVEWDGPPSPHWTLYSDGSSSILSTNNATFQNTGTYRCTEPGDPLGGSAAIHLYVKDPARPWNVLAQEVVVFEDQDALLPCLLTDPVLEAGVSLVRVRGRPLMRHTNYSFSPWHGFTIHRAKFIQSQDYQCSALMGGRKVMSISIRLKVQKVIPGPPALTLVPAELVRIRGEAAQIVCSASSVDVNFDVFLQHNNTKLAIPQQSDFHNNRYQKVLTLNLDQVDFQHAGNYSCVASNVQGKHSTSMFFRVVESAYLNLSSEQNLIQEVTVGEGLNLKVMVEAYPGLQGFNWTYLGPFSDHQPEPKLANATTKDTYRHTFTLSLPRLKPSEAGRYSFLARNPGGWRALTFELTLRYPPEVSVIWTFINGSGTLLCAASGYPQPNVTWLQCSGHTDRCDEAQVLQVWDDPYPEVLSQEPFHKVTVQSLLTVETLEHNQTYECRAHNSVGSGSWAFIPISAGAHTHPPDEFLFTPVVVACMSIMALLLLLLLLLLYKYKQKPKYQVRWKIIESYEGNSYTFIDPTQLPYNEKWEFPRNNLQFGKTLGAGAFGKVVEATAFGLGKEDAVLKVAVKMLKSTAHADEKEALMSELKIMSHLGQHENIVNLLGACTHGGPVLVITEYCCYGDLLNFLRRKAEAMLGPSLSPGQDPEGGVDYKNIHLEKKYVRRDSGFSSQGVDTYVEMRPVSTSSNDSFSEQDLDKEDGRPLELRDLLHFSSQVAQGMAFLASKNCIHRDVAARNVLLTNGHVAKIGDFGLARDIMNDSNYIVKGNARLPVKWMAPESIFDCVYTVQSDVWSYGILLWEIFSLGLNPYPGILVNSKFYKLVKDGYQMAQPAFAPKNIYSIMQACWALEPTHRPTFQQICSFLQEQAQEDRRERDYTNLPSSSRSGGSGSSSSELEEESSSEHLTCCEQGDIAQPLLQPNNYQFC
# Chain of Serine/threonine-protein kinase PLK1 (Homo sapiens) (P53350 whole entry): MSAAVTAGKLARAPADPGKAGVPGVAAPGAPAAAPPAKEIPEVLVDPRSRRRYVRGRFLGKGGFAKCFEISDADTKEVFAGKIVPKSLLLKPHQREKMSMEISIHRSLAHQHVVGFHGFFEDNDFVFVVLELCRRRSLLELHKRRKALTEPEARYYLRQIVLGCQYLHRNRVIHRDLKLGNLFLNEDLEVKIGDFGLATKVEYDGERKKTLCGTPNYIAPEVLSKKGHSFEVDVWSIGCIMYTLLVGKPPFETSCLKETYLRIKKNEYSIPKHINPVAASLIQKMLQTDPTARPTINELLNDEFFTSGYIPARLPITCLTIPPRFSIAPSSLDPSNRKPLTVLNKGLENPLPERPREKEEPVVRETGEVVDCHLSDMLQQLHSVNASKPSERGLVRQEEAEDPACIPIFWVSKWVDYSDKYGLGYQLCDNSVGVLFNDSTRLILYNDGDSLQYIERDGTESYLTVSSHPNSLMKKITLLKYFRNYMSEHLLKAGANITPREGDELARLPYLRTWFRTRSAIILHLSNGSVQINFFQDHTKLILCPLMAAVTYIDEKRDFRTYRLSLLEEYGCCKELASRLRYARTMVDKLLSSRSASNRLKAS
Compound,inhibition [1] [%],inhibition [2] [%],inhibition [3] [%],inhibition [4] [%],inhibition [5] [%],inhibition [6] [%],inhibition [7] [%],inhibition [8] [%],inhibition [9] [%],inhibition [10] [%]
O=C1NC(=O)C(c2ccc(Cl)cc2)=C1Nc1ccc(Cl)c(C(=O)O)c1,-2.24,-1.32,-2.04,-4.32,2.75,1.23,6.6,0.6,2.16,2.16
COc1ccc(-c2nn3ncccc3c2-c2ccnc(Nc3ccc(Cl)c(C(F)(F)F)c3)n2)cc1,6.74,0.21,3.01,5.35,-6.5,-0.61,3.27,-1.71,5.03,3.8
CS(=O)(=O)Nc1ccc(N/C=C2\C(=O)Nc3ccccc32)cc1,9.7,-2.87,-1.15,-2.98,59.1,4.02,30.6,7.03,41.7,0.12
NS(=O)(=O)c1cccc(-c2ccc3c(NC(=O)C4CC4)n[nH]c3c2)c1,2.04,0.99,-1.05,-4.5,-1.12,2.99,5.11,-0.02,2.28,1.2
CS(=O)(=O)CCN(CC#N)Cc1ccc(-c2ccc3ncnc(Nc4ccc(OCc5cccc(F)c5)c(Cl)c4)c3c2)o1,3.24,4.17,2.97,2.64,0.21,-3.53,-8.49,1.14,5.44,-3.25
NC(=O)c1cccc(Nc2nccc(Nc3cccc4[nH]ncc34)n2)c1,7.1,-1.69,3.37,-7.5,37.5,5.01,33.4,3.46,34.1,85.9
CCCN1CCC=C(c2ccc(Nc3nc(Nc4ccccc4C(N)=O)c4cc[nH]c4n3)c(C)c2)C1,7.97,13.9,53.6,70.8,20.8,9,26.6,27.4,63.1,4.83
CC1=C(C(=O)Nc2ccc3[nH]ncc3c2)C(c2ccc3ccccc3c2)CC(=O)N1 (stereo not given),2.05,2.98,1.98,5.26,1.5,1.27,3.27,7.17,2.62,2
COc1ccccc1Nc1ncc(-c2ccccc2)o1,5.41,4.91,4.18,10.2,25.5,3.38,9.85,12,53.5,4.02
Cc1cccc(-c2n[nH]cc2-c2ccc3ncccc3n2)n1,4.16,0.53,3.07,2.51,-2.35,4.9,39.4,2.38,2.47,0.64
CS(=O)(=O)CCNCc1ccc(-c2ccc3ncnc(Nc4ccc(OCc5ccccc5)c(Cl)c4)c3c2)o1,4.02,2.44,2.99,4.06,-0.19,3.02,2.54,-2.83,10,2.44
O=C(Nc1n[nH]c2nc(-c3ccco3)c(Br)cc12)C1CC1,3.52,4.46,4.35,4.94,5.36,1.95,9.43,0.44,1.78,3.33
NCc1ccc(-c2nc(-c3ccc(Cl)c(O)c3)c(-c3ccncc3)[nH]2)cc1,-0.05,4.25,2.1,2.08,1.57,19.7,69,0.23,5.68,5.91
CS(=O)(=O)CCNCc1ccc(-c2ccc3ncnc(Nc4ccc(OCc5cccc(F)c5)c(C(F)(F)F)c4)c3c2)o1,10.1,3.95,3.53,12.1,4.32,-0.03,-1.42,0.94,-0.75,1.1
CC1=C(C(=O)Nc2ccc3[nH]ncc3c2)C(c2ccc(Cl)c(Cl)c2)CC(=O)N1 (stereo not given),3.13,2.57,1.43,2.15,0.84,-2.61,1,-0.52,1.97,1.91
CC(C)=Cc1cccc2c1/C(=N/Nc1ccc(S(N)(=O)=O)cc1)C(=O)N2,1.52,-0.43,0.59,11.7,66.6,4.82,46.6,41.8,86.8,4.49
